These results are taken from PubChem BioAssay.

Each structure is given as a SMILES string. Activity calls are given as the source filed them.

The test system of experiment [1] is Plasmodium falciparum Sir2 (PF13_0152, Sir2A). Kind of experiment: Plasmodium falciparum Sir2A binding compounds – biochemical, small-molecule microarray, 635 nm fluorescence, primary screen (AID 1098).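 Note: score merges spot fluorescence intensity with its signal-to-noise ratio.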 To be noted: fluorescence 635 nm, higher = more signal.
The nature of experiment [2]: probe aDKK1 binding to arrayed compounds – biochemical, biotinylated probe, 635/667 nm fluorescence, primary screen (AID 1099).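 Note: score merges 667nm spot fluorescence with signal to noise across triplicate slides.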 The note with it: small-molecule microarray, higher = more signal.
Experiment [3] can be described thus: probe aCHRDL2 binding to arrayed compounds – biochemical, biotinylated probe, 635/667 nm fluorescence, primary screen (AID 1100). The note with it: small-molecule microarray, higher = more signal.
Experiment [4] can be described thus: change in splice reporter luminescence, either direction, cell-based, HEK293, spliceosome inhibition project, primary screen (AID 1101).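 Note: HEK293 cells carrying a splicing-competent luciferase reporter gene; test concentration not given here.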 The note with it: HEK293 splicing luciferase reporter, 24 h, higher = more signal, called active from +8 up or from −8 down. Background: Reporter assays use an easily measured gene product as a stand-in for the process of interest.

Experiment [5] addresses Fibroblast growth factor 10 (Homo sapiens) (UniProt O15520). In words: compounds binding fibroblast growth factor 10 – biochemical, small-molecule microarray, 635 nm fluorescence, primary screen (AID 1102). To be noted: FGF10 binding, fluorescence 635 nm, higher = more signal.
Experiment [6] concerns glycogen synthase kinase-3 (GSK3A per assay name; protocol says GSK3B). Kind of experiment: compounds binding glycogen synthase kinase-3 – biochemical, small-molecule microarray, 635 nm fluorescence, GSK3A, primary screen (AID 1103). Note: the record names both GSK3A and GSK3B. The note with it: fluorescence 635 nm, higher = more signal.
Experiment [7] deals with Epidermal growth factor receptor (Homo sapiens) (UniProt P00533). Kind of experiment: compounds binding epidermal growth factor receptor – biochemical, small-molecule microarray, 635 nm fluorescence, primary screen (AID 1104).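 Note: score merges 667 nm emission intensity with spot signal to noise over triplicate slides.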 The note with it: EGFR binding, higher = more signal.
Chain of Epidermal growth factor receptor (Homo sapiens) (P00533 whole entry, looked up): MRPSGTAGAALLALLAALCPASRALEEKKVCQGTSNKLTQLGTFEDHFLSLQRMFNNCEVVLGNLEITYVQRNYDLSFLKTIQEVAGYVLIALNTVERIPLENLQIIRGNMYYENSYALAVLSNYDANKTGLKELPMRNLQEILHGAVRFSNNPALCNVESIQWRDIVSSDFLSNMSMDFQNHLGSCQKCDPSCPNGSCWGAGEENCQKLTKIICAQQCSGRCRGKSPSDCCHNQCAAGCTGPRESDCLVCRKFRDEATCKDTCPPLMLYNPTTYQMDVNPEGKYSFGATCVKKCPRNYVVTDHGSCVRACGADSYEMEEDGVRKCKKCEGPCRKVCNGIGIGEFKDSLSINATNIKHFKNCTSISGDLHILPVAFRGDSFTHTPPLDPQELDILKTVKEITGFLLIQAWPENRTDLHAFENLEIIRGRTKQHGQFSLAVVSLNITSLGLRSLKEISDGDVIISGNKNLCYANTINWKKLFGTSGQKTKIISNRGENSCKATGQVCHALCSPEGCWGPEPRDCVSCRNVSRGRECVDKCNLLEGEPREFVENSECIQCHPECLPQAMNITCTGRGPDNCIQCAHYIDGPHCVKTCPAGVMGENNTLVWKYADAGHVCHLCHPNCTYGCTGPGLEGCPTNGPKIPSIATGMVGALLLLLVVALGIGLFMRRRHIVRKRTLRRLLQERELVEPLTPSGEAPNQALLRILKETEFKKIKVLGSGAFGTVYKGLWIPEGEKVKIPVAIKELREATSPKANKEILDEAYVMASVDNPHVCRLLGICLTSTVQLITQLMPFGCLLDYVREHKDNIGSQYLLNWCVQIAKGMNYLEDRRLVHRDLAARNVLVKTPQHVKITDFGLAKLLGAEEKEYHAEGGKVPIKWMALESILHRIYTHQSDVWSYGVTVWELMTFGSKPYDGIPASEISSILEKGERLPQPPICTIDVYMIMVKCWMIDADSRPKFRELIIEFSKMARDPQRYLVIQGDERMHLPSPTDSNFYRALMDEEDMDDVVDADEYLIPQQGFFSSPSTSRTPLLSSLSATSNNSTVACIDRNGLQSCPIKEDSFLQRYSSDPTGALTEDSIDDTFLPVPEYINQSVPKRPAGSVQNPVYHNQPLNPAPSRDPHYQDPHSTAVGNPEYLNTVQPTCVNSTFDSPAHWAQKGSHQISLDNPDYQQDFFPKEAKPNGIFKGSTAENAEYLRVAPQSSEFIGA
Experiment [8] deals with Follistatin-related protein 3 (Homo sapiens) (UniProt O95633). Kind of experiment: compounds binding follistatin-related protein 3 – biochemical, small-molecule microarray, 635 nm fluorescence, primary screen (AID 1105).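 Note: score merges emission near 667 nm and signal to noise per printed spot across three slides.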 To be noted: FSTL3 binding, higher = more signal.
Chain of Follistatin-related protein 3 (Homo sapiens) (O95633 whole entry, looked up): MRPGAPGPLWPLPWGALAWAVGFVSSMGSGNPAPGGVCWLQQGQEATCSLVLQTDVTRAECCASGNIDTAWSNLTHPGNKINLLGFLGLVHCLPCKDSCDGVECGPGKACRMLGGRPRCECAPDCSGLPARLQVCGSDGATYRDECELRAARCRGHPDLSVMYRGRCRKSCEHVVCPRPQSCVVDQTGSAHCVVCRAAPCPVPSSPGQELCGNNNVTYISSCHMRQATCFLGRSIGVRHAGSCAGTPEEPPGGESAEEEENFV
For experiment [9], the target named is Dickkopf-related protein 1 (Homo sapiens) (UniProt O94907). Kind of experiment: small molecules binding DKK1 protein – biochemical, small-molecule microarray, 635 nm fluorescence scan, primary screen (AID 1106).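 Note: score merges emission near 667 nm with signal to noise over three replicate slides.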 To be noted: higher = more signal.
Chain of Dickkopf-related protein 1 (Homo sapiens) (O94907 whole entry, looked up): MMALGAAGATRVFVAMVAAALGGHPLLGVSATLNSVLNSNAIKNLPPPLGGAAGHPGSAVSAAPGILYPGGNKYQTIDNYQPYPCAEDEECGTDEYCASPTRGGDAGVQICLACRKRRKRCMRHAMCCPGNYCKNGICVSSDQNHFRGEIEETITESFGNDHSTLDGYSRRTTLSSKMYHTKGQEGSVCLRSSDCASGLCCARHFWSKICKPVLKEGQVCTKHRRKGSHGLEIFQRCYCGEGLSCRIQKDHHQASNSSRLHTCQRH
The subject of experiment [10] is Inhibin beta A chain (activin A). In words: small molecules binding activin A – biochemical, small-molecule microarray, 635 nm fluorescence scan, primary screen (AID 1107).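 Note: mouse activin A protein probed at 4.33 µg/mL on printed slides; score merges bound-protein fluorescence near 667 nm with spot signal-to-noise.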 To be noted: INHBA, higher = more signal.
For experiment [11], the system named is Human papillomavirus type 1a protein E7 (residues 44-93). In words: small molecules binding HPV E7 44-93 – biochemical, small-molecule microarray, residues 44-93, 635 nm fluorescence, primary screen (AID 1108).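 Note: E7 fragment applied at 1 µg/mL in TBST for 1 h at 4 C; score combines spot fluorescence with its signal to noise ratio.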 The note with it: fluorescence 635 nm, higher = more signal.
Experiment [12] is described as follows: hepatitis C replication reporter changes, two-sided – Huh7 cells, luciferase reporter, HCV replication inhibitor project, primary screen (AID 1109).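 Note: huh7 hepatoma cells harbouring a luciferase neomycin HCV replicon reporter; luciferase luminescence as measure of HCV replicon replication; test concentration not given here.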 To be noted: Huh7 HCV replicon luciferase reporter, 48 h; higher = more signal.
Experiment [13] has as its target Left-right determination factor 2 (Homo sapiens) (UniProt O00292). Kind of experiment: small molecules binding LEFTY2 protein – biochemical, small-molecule microarray, 635 nm fluorescence scan, primary screen (AID 1110). The note with it: higher = more signal.
For experiment [14], the target named is Calmodulin-1 (Homo sapiens) (UniProt P0DP23). Kind of experiment: small molecules binding calmodulin-1 with EGTA – biochemical, small-molecule microarray, Cy5-labelled CALM1, profiling panel (AID 1111).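 Note: labelled calmodulin applied in Tris saline Tween buffer holding calcium plus EGTA and DTT.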 The note with it: Cy5-CALM1 binding fluorescence, higher = more signal.
Experiment [15] has the same target. Kind of experiment: small molecules binding Ca-loaded calmodulin-1 – biochemical, small-molecule microarray, Cy5-labelled CALM1, plus calcium, artefact control for SMM control-protein annotation, profiling panel (AID 1112).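 Note: score merges spot fluorescence with signal to noise from triplicate slides.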 To be noted: Cy5-CALM1 binding fluorescence, higher = more signal.
Experiment [16] can be described thus: probe aWnt5a binding to arrayed compounds – biochemical, biotinylated probe, 635/667 nm fluorescence, primary screen (AID 1113).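 Note: score merges 667 nm fluorescence intensity with signal-to-noise per printed feature.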 To be noted: small-molecule microarray, higher = more signal.
The nature of experiment [17]: probe aShh binding to arrayed compounds – biochemical, biotinylated probe, 635/667 nm fluorescence, primary screen (AID 1114).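 Note: probe is biotin-labelled aShh protein from a stem cell growth factor screen; measures binding of labelled protein to compounds printed on the slide; score merges feature fluorescence at 667 nm with signal-to-noise.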 The note with it: small-molecule microarray, higher = more signal.
A short description of experiment [18]: probe aNog binding to arrayed compounds – biochemical, biotinylated probe, 635/667 nm fluorescence, primary screen (AID 1115).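 Note: probe is biotinylated aNog protein used at 0.15 µg/mL for 1 h at 4 C; z-score combines 667 nm fluorescence of each spot with its signal to noise.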 To be noted: small-molecule microarray, higher = more signal.
The target in experiment [19] is Torsin-1A-interacting protein 1 (Homo sapiens) (UniProt Q5JTV8). In words: compound microarray binding of lysate hLAP1 – cell lysate, small-molecule microarray, COS7 lysate, 635/667 nm fluorescence, primary screen (AID 1116). To be noted: 635 nm fluorescence, higher = more signal.
Chain of Torsin-1A-interacting protein 1 (Homo sapiens) (Q5JTV8 whole entry, looked up): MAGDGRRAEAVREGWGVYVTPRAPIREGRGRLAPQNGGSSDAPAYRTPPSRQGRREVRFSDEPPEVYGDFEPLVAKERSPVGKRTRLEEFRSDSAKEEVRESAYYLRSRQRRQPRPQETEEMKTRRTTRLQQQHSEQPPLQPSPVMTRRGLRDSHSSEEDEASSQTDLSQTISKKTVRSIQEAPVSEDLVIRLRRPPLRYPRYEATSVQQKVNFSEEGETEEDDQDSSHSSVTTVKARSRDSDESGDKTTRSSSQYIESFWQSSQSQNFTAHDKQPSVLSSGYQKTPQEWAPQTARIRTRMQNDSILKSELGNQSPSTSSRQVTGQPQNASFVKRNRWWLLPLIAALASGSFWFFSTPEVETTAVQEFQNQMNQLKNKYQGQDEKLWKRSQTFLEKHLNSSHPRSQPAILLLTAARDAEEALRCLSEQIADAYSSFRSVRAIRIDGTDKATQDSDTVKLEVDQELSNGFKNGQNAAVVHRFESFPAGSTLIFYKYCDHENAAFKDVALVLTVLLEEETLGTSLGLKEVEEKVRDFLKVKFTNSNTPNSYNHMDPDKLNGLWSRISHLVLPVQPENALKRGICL
Experiment [20] concerns the target Alpha-bungarotoxin (Bungarus multicinctus) (UniProt P60615). In words: compounds binding labelled alpha-BTX control protein – biochemical, small-molecule microarray, Alexa647 label, 635/667 nm fluorescence, artefact control for SMM control protein annotation, profiling panel (AID 1117). To be noted: alpha-BTX-A647 binding fluorescence, higher = more signal.

Chain of Left-right determination factor 2 (Homo sapiens) (O00292 whole entry, looked up): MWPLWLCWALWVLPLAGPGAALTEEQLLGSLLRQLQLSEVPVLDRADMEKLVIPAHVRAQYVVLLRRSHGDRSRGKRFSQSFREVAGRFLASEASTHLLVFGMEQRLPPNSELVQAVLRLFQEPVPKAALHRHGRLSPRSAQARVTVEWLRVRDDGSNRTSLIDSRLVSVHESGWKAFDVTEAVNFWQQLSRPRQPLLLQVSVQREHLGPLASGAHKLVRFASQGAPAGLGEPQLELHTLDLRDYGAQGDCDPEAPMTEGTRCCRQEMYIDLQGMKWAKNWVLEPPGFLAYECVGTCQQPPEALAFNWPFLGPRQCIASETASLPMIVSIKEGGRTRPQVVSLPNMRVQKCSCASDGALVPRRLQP
Chain of Fibroblast growth factor 10 (Homo sapiens) (O15520 whole entry, looked up): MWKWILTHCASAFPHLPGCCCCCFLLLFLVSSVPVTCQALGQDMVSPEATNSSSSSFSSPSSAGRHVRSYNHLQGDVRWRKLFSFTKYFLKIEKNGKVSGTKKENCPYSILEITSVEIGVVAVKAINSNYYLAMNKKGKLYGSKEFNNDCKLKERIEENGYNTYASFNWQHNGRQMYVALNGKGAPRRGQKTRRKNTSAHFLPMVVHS
Chain of Alpha-bungarotoxin (Bungarus multicinctus) (P60615 whole entry, looked up): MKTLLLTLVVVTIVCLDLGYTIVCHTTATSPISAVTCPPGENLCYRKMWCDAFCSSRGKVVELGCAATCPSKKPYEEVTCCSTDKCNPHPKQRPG

`O=C1C[C@@](C(=O)NC2CC2)(c2ccc([N+](=O)[O-])cc2)[C@@H](c2ccc(CO)cc2)N1C1CCCCC1`: the composite z-score in [1] is 1.68; in experiment [2], 0.0035; in [3] it was 0.49; in experiment [5] it was 1.5; in experiment [6], 0.808; in [7], 0.359. In addition, the composite z-score in experiment [8] came out at 1.32; in experiment [9] it was 0.517; in [10] it was 0.357; in [11], 1.44; in [13], 0.257; in experiment [14], 0.522. Besides, the composite z-score in experiment [15] was 0.435; in [16], -0.1; in experiment [17], 0.149; in [18], -0.292; in [19] it was 1.43; in experiment [20], 0.538. The z-score in experiment [4] is -0.975 (inactive); in [12] it was -2.02.

For `Cc1ccc(C(C)CC(O)C2C=CC3C(=O)N(C)C(=O)C3N2Nc2ccccc2)o1` (stereo not given), the composite z-score is 0.84 in experiment [1]; 0.169 in [2]; 0.778 in experiment [3]; 1.19 in experiment [5]; 1.25 in experiment [6]; 1 in [7]. The composite z-score in [8] is 1.39; in experiment [9], 0.593; in experiment [10] it was 0.989; in experiment [11], 1.4; in experiment [13] it was 0.79; in [14], 0.0895. The composite z-score was -0.0452 in experiment [15]; -0.0057 in experiment [16]; -0.0769 in experiment [17]; -0.213 in experiment [18]; 0.163 in experiment [19]; 0.6 in experiment [20]. Besides, the z-score in experiment [4] was 1.27 (inactive); in experiment [12], -0.955.

With `O=C1C2C=CC(C(O)c3ccc([N+](=O)[O-])cc3)N(Nc3ccccc3F)C2C(=O)N1c1ccccc1` (stereo not given), the composite z-score in experiment [1] was 1.22; in experiment [2], 0.912; in experiment [3] it was 0.941; in experiment [5], 0.436; in experiment [6], 0.351; in experiment [7] it was -0.0558. The composite z-score is 0.313 in experiment [8]; -0.516 in [9]; 0.941 in [10]; 0.395 in [11]; -0.303 in experiment [13]; 0.865 in experiment [14]. For the same compound, the composite z-score in experiment [15] worked out at 0.378; in [16] it was 0.0919; in [17], 0.0442; in [18], 1.01; in experiment [19], 1.55; in [20], 1.06. Besides, the z-score was 1.02 (inactive) in [4] and -0.288 in experiment [12].

As for `CN(C)c1ccc(C(O)C2C=CC3C(=O)N(Cc4ccccc4)C(=O)C3N2n2cnnc2)cc1` (stereo not given), the composite z-score in experiment [1] is 0.491; in experiment [2], -0.393; in experiment [3] it was 0.562; in experiment [5] it was 0.13; in experiment [6], -0.56; in experiment [7] it was 0.268. Besides, the composite z-score in experiment [8] is -0.0523; in experiment [9] it was 0.114; in experiment [10], 1.28; in experiment [11] it was -1.17; in [13], 0.205; in experiment [14], -0.207. The composite z-score is -0.363 in experiment [15]; -0.0037 in experiment [16]; 0.108 in experiment [17]; -0.0086 in experiment [18]; 0.304 in experiment [19]; 0.255 in experiment [20]. Further, the values for the z-score in experiment [4] and in experiment [12] were -0.394 (inactive) and -0.32, respectively.

`O=C1NC(=O)C2C1C=CC(C(O)c1ccc(B(O)O)cc1)N2Nc1ccc(Cl)cc1Cl` (stereo not given): the composite z-score is 0.46 in experiment [1]; 0.704 in experiment [2]; 0.326 in [3]; 0.0671 in experiment [5]; -0.0838 in experiment [6]; -0.174 in experiment [7]. The composite z-score was 0.317 in [8]; -0.414 in experiment [9]; 0.948 in [10]; -0.181 in experiment [11]; -0.401 in [13]; 0.524 in experiment [14]. In addition, the composite z-score in [15] is 0.0583; in experiment [16] it was -0.0721; in [17], -0.181; in experiment [18], 0.682; in experiment [19] it was 0.392; in experiment [20], 0.869. Further, the z-score in experiment [4] is 0.379 (inactive); in experiment [12] it was -0.693.

Regarding `C=C(COC)C(=O)CC[C@H](OC(=O)c1cccnc1)c1ccc(OCCO)cc1`, the composite z-score was 0.745 in [1]; -0.163 in experiment [2]; -0.139 in [3]; 1.08 in experiment [5]; 0.538 in experiment [6]; 0.163 in [7]. In addition, the composite z-score in experiment [8] was 1.03; in [9], 0.624; in experiment [10], 0.472; in [11] it was 1.27; in experiment [13] it was 0.65; in experiment [14], -0.395. Further, the composite z-score in experiment [15] is -1.33; in experiment [16], -0.176; in experiment [17] it was -0.379; in [18] it was -0.0762; in [19], 2.53; in experiment [20], 0.994. In addition, the z-score is -0.319 (inactive) in [4] and -0.345 in experiment [12].

Take `CN(C)CCCC[C@@H]1NC(=O)[C@@H]2C[C@H](C(=O)NCCCCCN)[C@H](c3cccc(OCCO)c3)N2C1=O`: the composite z-score in [1] is 0.789; in experiment [2] it was -0.0024; in [3] it was -0.21; in [5] it was 0.824; in experiment [6], 1.16; in [7], 0.428. The composite z-score in [8] is 0.567; in experiment [9], 0.565; in experiment [10] it was -0.401; in [11], 1.11; in [13] it was 0.64; in experiment [14], 1.77. Moreover, the composite z-score in experiment [15] was 0.717; in experiment [16], -0.174; in experiment [17] it was -0.16; in experiment [18], -0.301; in [19], 1.05; in experiment [20], 0.293. Also, the z-score in [4] was -1.66 (inactive); in experiment [12], 0.663.
